# Test results from PubChem BioAssay (NCATS).
# Values without a mark were called inactive. For part of these data: Results with a measured potency or affinity are listed apart. The source made the active and inactive calls. No rule for the calls is given here.
# Experiments:
# [1] = Ebola virus entry assay, green fluorescence channel
# [2] = Ebola virus entry assay, blue channel fluorescence
# [3] = Ebola virus entry assay, ratio channel
# [4] = Ebola virus entry assay, green channel fluorescence
# [5] = Ebola virus entry assay, reporter ratio channel; Channel type: primary
# [6] = Ebola virus entry assay, blue channel (ratio component)
# For efficacy in this document: 0% is about no effect.
SMILES,efficacy [1] [%],outcome [2],outcome [3],outcome [4],outcome [5],outcome [6],AC50 [2],AC50 [3],AC50 [5]
Cc1ccc2c(Cl)cc(Cl)c(O)c2n1,-13.1,inactive,inactive,inactive,inactive,inactive,–,–,–
CN(Cc1cc(Br)cc(Br)c1N)C1CCCCC1,17.3,–,–,inactive,–,–,22.4 µM (active),20 µM (active),20 µM (active)
CN(C)CCc1c[nH]c2ccccc12,-12.4,–,inactive,inactive,inactive,–,35.5 µM (active),–,–
O=C(CBr)Nc1ccc(Cl)cc1C(=O)c1ccccc1F,28,–,–,inactive,–,–,17.8 µM (active),17.8 µM (active),17.8 µM (active)
C[N+](C)(C)CC[N+]1(C)Cc2c(Cl)c(Cl)c(Cl)c(Cl)c2C1,13.2,inactive,inactive,inactive,inactive,inactive,–,–,–
CN(C)CCc1c[nH]c2cccc(O)c12,-23.9,–,inactive,inactive,–,–,35.5 µM (active),–,39.8 µM (active)
CCCOc1ccc2nc(NC(=O)OC)[nH]c2c1,-28.5,–,–,inactive,–,–,0.501 µM (active),0.562 µM (active),0.562 µM (active)
Cc1cc2nc3ccc(=[N+](C)C)cc-3sc2cc1N,-32.6,–,inactive,inactive,inactive,–,39.8 µM (active),–,–
CC1(C)O[C@@H]2C[C@H]3[C@@H]4CCC5=CC(=O)CC[C@]5(C)[C@@]4(F)[C@@H](O)C[C@]3(C)[C@]2(C(=O)CCl)O1,53.9,–,–,inactive,–,–,12.6 µM (active),10 µM (active),10 µM (active)
CCOC(=O)C(=O)c1csc(NC=O)n1,-15.8,inactive,inactive,inactive,inactive,inactive,–,–,–
CCCCCCCCCCCCOCCOCCOCCOCCOCCOCCOCCOCCOCCO,-12.9,inactive,inactive,inactive,inactive,inactive,–,–,–
CC[C@H](NC(C)C)[C@H](O)c1ccc(O)c2[nH]c(=O)ccc12,-13.2,inactive,inactive,inactive,inactive,–,–,–,–
COc1cc(N)c(Cl)cc1C(=O)NC1CN2CCC1CC2 (configuration not stated),-20.5,inactive,inactive,inactive,inactive,inactive,–,–,–
C#CC1(O)CC[C@H]2[C@@H]3CCC4=CCCC[C@@H]4[C@H]3CC[C@@]21C (some centres not stated),7.54,–,–,inactive,–,–,22.4 µM (active),22.4 µM (active),22.4 µM (active)
CNC(=O)CN(CCN(CCN(CC(=O)[O-])CC(=O)NC)CC(=O)[O-])CC(=O)[O-].O.[Gd+3],-24.9,inactive,inactive,inactive,inactive,inactive,–,–,–
Oc1c(Cl)cc(Cl)c(Cl)c1Cc1c(O)c(Cl)cc(Cl)c1Cl,19.2,–,–,inactive,–,–,28.2 µM (active),15.8 µM (active),15.8 µM (active)
O=C(O)CNC(=O)c1ccccc1I,-12.8,inactive,inactive,inactive,inactive,inactive,–,–,–
Oc1ccc(Cl)cc1Sc1cc(Cl)ccc1O,-28.7,–,–,inactive,–,–,10 µM (active),15.8 µM (active),15.8 µM (active)
CCC1(c2cnc[nH]2)Cc2ccccc2C1,-11.3,–,inactive,inactive,–,–,25.1 µM (active),–,31.6 µM (active)
CC1(C)[C@@H]2CC[C@@]1(C)C(=O)C2,9.79,inactive,inactive,inactive,inactive,inactive,–,–,–

SMILES,efficacy [1] [%],outcome [2],outcome [3],outcome [4],outcome [5],outcome [6],AC50 [2],AC50 [3],AC50 [5]
Nc1ccncc1N,-16.5,inactive,inactive,inactive,inactive,inactive,–,–,–
Cc1cccc(C)c1NC(=O)CN1CCCC1,18.6,inactive,inactive,inactive,inactive,inactive,–,–,–
Cc1ccc(=O)n(-c2ccccc2)c1,-13.1,inactive,inactive,inactive,inactive,inactive,–,–,–
COc1ccccc1N1CCN(CCCNc2cc(=O)n(C)c(=O)n2C)CC1,43.6,–,inactive,inactive,–,–,28.2 µM (active),–,39.8 µM (active)
C[C@@H](O)[C@H](N)C(=O)O,-9.88,inactive,inactive,inactive,inactive,inactive,–,–,–
CC(Cc1cccc(C(F)(F)F)c1)NCCOC(=O)c1ccccc1 (configuration not stated),23,–,–,inactive,–,–,31.6 µM (active),28.2 µM (active),28.2 µM (active)
O=C(NC(=O)c1c(F)cccc1F)Nc1cc(Cl)c(OC(F)(F)C(F)C(F)(F)F)cc1Cl (configuration not stated),43.9,–,–,inactive,–,–,17.8 µM (active),20 µM (active),20 µM (active)
COc1ccc2c3c1O[C@H]1[C@@H](O)C=C[C@H]4[C@@H](C2)N(C)CC[C@@]341,44,–,inactive,inactive,–,–,28.2 µM (active),–,31.6 µM (active)
NC(N)=N/N=C/c1c(Cl)cccc1Cl,-12.6,–,–,inactive,–,–,28.2 µM (active),28.2 µM (active),28.2 µM (active)
O=C(O)Cc1ccc(CCNS(=O)(=O)c2ccc(Cl)cc2)cc1,18.5,inactive,inactive,inactive,inactive,–,–,–,–
COc1ccc2cc3[n+](cc2c1OC)CCc1cc2c(cc1-3)OCO2,30.3,inactive,inactive,inactive,inactive,–,–,–,–
O=C1Cc2cc(Cl)ccc2N1,-20.6,inactive,inactive,inactive,inactive,inactive,–,–,–
Clc1ccccc1C(c1ccccc1)(c1ccccc1)n1ccnc1,24.5,–,inactive,inactive,–,–,39.8 µM (active),–,39.8 µM (active)
COCCc1ccc(OCC2CO2)cc1 (configuration not stated),25.5,inactive,inactive,inactive,inactive,–,–,–,–
OC[C@H]1O[C@@H](O[C@@H]2[C@@H](CO)O[C@](O)(CO)[C@H]2O)[C@H](O)[C@@H](O)[C@H]1O,-16.4,inactive,inactive,inactive,inactive,inactive,–,–,–
CC(=O)Nc1ccc(OCCOCCOc2ccc(NC(C)=O)cc2)cc1,20.2,inactive,inactive,inactive,inactive,inactive,–,–,–
NNc1nnc(NN)c2ccccc12,-13,inactive,inactive,inactive,inactive,inactive,–,–,–
NC(=O)C1(N2CCCCC2)CCN(CCCC(=O)c2ccc(F)cc2)CC1,25.9,inactive,inactive,inactive,inactive,inactive,–,–,–
Cc1ncc([N+](=O)[O-])n1C,20.2,inactive,inactive,inactive,inactive,inactive,–,–,–
O=S(=O)(O)NC1CCCCC1,14.2,inactive,inactive,inactive,inactive,inactive,–,–,–

SMILES,efficacy [1] [%],outcome [2],outcome [3],outcome [4],outcome [5],outcome [6],AC50 [2],AC50 [3],AC50 [5]
COCCOC(=O)C1=C(C)NC(C)=C(C(=O)OC/C=C/c2ccccc2)C1c1cccc([N+](=O)[O-])c1 (configuration not stated),17.5,inactive,inactive,inactive,inactive,inactive,–,–,–
C[C@@H]1CC[C@@]2(OC1)O[C@H]1C[C@H]3[C@@H]4CC[C@H]5C[C@@H](O)CC[C@]5(C)[C@H]4CC(=O)[C@]3(C)[C@H]1[C@@H]2C,21.9,inactive,inactive,inactive,inactive,inactive,–,–,–
CCCCC1C(=O)NC(=O)N(C2CCCCC2)C1=O (configuration not stated),18.4,inactive,inactive,inactive,inactive,inactive,–,–,–
O=C(OCC(COC(=O)c1cccnc1)(COC(=O)c1cccnc1)COC(=O)c1cccnc1)c1cccnc1,-29.2,inactive,inactive,inactive,inactive,inactive,–,–,–
CSc1ccc(C(=O)c2[nH]c(=O)[nH]c2C)cc1,19.8,inactive,inactive,inactive,inactive,inactive,–,–,–
CCOc1cc(N)c(Cl)cc1C(=O)NCC1CN(Cc2ccc(F)cc2)CCO1 (configuration not stated),26.3,inactive,inactive,inactive,–,inactive,–,–,39.8 µM (active)
C[C@]12C=CC(=O)C=C1CC[C@@H]1[C@@H]2CC[C@@]2(C)[C@H]1CC[C@]2(C)O,-14,inactive,inactive,inactive,inactive,inactive,–,–,–
CC(C)(C)C(=O)NCCCC(=O)O,-17.8,inactive,inactive,inactive,inactive,inactive,–,–,–
CC1(C)OC[C@@H](COC(=O)CCc2ccc(OC[C@@H](O)CNCCNC(=O)N3CCOCC3)cc2)O1,-15.7,inactive,inactive,inactive,inactive,inactive,–,–,–
CC1(C)OC(=O)Nc2ccc(Br)cc21,-21.5,inactive,inactive,inactive,inactive,inactive,–,–,–
O=C(O)CP(=O)(O)O,-15.3,inactive,inactive,inactive,inactive,inactive,–,–,–
CC(=O)O[C@H]1C[C@@H]2CC[C@@H]3[C@H](CC[C@@]4(C)[C@H]3C[C@H]([N+]3(C)CCCCC3)[C@@H]4OC(C)=O)[C@@]2(C)C[C@@H]1N1CCCCC1,-18,inactive,inactive,inactive,inactive,inactive,–,–,–
O=C(O)c1ccccc1Nc1cc(Cl)ccc1C(=O)O,-12.4,inactive,inactive,inactive,inactive,inactive,–,–,–
COc1ccc(CN2CCNCC2)c(OC)c1OC,47.4,inactive,inactive,inactive,inactive,inactive,–,–,–
CC(=O)Oc1ccc(C(=C2CCCCC2)c2ccc(OC(C)=O)cc2)cc1,-12.6,inactive,inactive,inactive,inactive,inactive,–,–,–
N[C@H]1CN(c2c(F)cc3c(=O)c(C(=O)O)cn(C4C[C@@H]4F)c3c2Cl)CC12CC2 (some centres not stated),-25.5,inactive,inactive,inactive,inactive,inactive,–,–,–
O=C(O)CCC(=O)OC[C@@H](NC(=O)C(Cl)Cl)[C@H](O)c1ccc([N+](=O)[O-])cc1,19.1,inactive,inactive,inactive,inactive,inactive,–,–,–
Cc1nnc(C(=O)NC(C)(C)c2nc(C(=O)NCc3ccc(F)cc3)c(O)c(=O)n2C)o1,-16.5,inactive,inactive,inactive,inactive,inactive,–,–,–
